Reference: the supplement of paper PMC8699584
“And” between values parts separate entries of the source, which are not always exact repeats. Identical values can stand only once. ± gives the standard deviation of the averaged measurements.

Experiments:
Molm13 = experiment: cell viability relative to DMSO control (bortezomib = 0%); higher = less growth inhibition; settings: 10 nM; 72 h
How it was run: (§1)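 Acute myeloid leukemia cells were plated at 1000 cells per well in 50 µL onto a 679-compound library of approved and investigational agents in 384-well plates and exposed to a single 10 nM dose for 72 h, in duplicate. Cell viability was measured by CellTiter-Glo luminescence on an EnVision reader. Readings were scaled to percentages by per-plate linear regression, with DMSO-treated cells set at 100% and positive-control-treated cells at 0%.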

Mv4-11 = experiment: as above; settings: 10 nM; 72 h
How it was run: as §1

Structure (SMILES)	cell viability (Molm13)	cell viability (Mv4-11)
COc1cc(OC2CCN(C)CC2)ccc1Nc1ncc2c(n1)n(C1CCCC1)c(=O)n2C	107 ± 7.8%	104.1 ± 0.45%
COc1cc(Nc2nc3ccccc3nc2NS(=O)(=O)c2ccc(NC(=O)c3ccc(C)c(OC)c3)cc2)cc(OC)c1	107 ± 25%	116.8 ± 0.41%
Oc1ccc2c(c1)OCO2 [Sesamol]	103 ± 1.4%	113.6 ± 0.84%
Cc1ccc(S(=O)(=O)NC(=O)NN2CC3CCCC3C2)cc1 (stereo unspecified) [Gliclazide]	98.5 ± 5.5%	113 ± 6.1%
O=C1NC(=O)/C(=C/c2ccc3nccc(-c4ccncc4)c3c2)S1	106% and 113%	103% and 115%
O=C1NC(=O)/C(=C/c2ccc3nccnc3c2)S1	102 ± 17%	113 ± 4.8%
C[C@H]1[C@H](C)CC[C@]2(C(=O)O[C@@H]3O[C@H](CO[C@@H]4O[C@H](CO)[C@@H](O[C@@H]5O[C@H](C)[C@H](O)[C@@H](O)[C@H]5O)[C@H](O)[C@H]4O)[C@@H](O)[C@H](O)[C@H]3O)CC[C@]3(C)C(=CC[C@@H]4[C@@]5(C)C[C@@H](O)[C@H](O)[C@@](C)(CO)[C@@H]5CC[C@]43C)[C@H]12 [Asiaticoside]	108 ± 13%	114 ± 2.9%
COc1cc2ncnc(Nc3cccc(Br)c3)c2cc1OC	93.4% and 102%	99.1% and 113%
O=C(COc1ccc(Cl)cc1)NC1CCC(NC(=O)COc2ccc(Cl)cc2)CC1 (stereo unspecified)	109 ± 1.8%	111 ± 14%
NC(=O)c1ncn([C@@H]2O[C@H](CO)[C@@H](O)[C@H]2O)c1N [AICAR (Acadesine)]	110 ± 7.6%	111 ± 9.2%
COc1ccc(Cl)cc1NC(=O)Nc1cc(C)nc2ccccc12	129 ± 23%	130 ± 17%
COc1ccc(C=C(C#N)c2cccnc2)cc1OC	100 ± 14%	103 ± 0.99%
Cc1cc(N2CCOCC2)ccc1Nc1nc(NC2CCCCC2)c2[nH]cnc2n1	119 ± 3.6%	108 ± 15%
Oc1ccc(-c2nc(-c3ccc(F)cc3)c(-c3ccncc3)[nH]2)cc1	94% and 105%	104% and 106%
N#CC(c1ccnc(NCCc2cccnc2)n1)c1nc2ccccc2s1 (stereo unspecified)	105 ± 26%	109 ± 28%
Nc1cccc(-c2nc(N3CCOCC3)c3oc4ncccc4c3n2)c1 [PIK-inhibitors]	82.5 ± 19%	103 ± 15%
CC(C)c1[nH]nc(Cl)c1-c1ccnc(Nc2ccc(N3CCC(N(C)C)CC3)cn2)n1	115 ± 1.8%	112 ± 9.6%

Structure (SMILES)	cell viability (Molm13)	cell viability (Mv4-11)
C#Cc1cccc(Nc2ncnc3cc4c(cc23)OCCOCCOCCO4)c1 [Icotinib]	93.2 ± 10%	97.5 ± 5.9%
CC(C)(C)c1nc(-c2cccc(NS(=O)(=O)c3c(F)cccc3F)c2F)c(-c2ccnc(N)n2)s1	98.4 ± 6.6%	124 ± 2.6%
CCOC(=O)c1cnc2ccc(-c3cncc(NS(=O)(=O)c4ccccc4)c3)cn12	99.7 ± 8.9%	103 ± 14%
CC(C)Oc1ccc(C(=O)N[C@H](CNC(=O)CN(C)C)Cc2ccc(-c3cn4cccc([C@H](C)O)c4n3)cc2)cc1Cl	110 ± 19%	121 ± 9.3%
COCCN1CCN(Cc2ccc(-c3n[nH]c4c3C(=O)c3c(NC(=O)NN5CCOCC5)cccc3-4)cc2)CC1	70.99 ± 0.17%	55.6 ± 8.7%
COc1cc(N2CCOCC2)ccc1Nc1ncc(Cl)c(Nc2ccccc2NS(C)(=O)=O)n1	108 ± 10%	111 ± 24%
CC(=O)Nc1cccc(-n2c(=O)n(C3CC3)c(=O)c3c(Nc4ccc(I)cc4F)n(C)c(=O)c(C)c32)c1	101 ± 25%	107 ± 1.9%
O=c1cc(N2CCOCC2)oc2c(-c3cccc4c3sc3ccccc34)cccc12	108 ± 5.3%	108 ± 8.2%
CNS(=O)(=O)c1ccccc1Nc1nc(Nc2ccc(N3CCN(C)CC3)cc2OC)ncc1Cl [ALK inhibitor 2]	98.9 ± 20%	104 ± 16%
CS(=O)(=O)c1ccc(-c2cnc(N)c(C(=O)Nc3ccccc3)n2)cc1	83.9 ± 3.9%	93.76 ± 0.24%
O=C(NC(CO)c1ccc(F)c(Cl)c1)c1cc(-c2[nH]ncc2-c2cccc(Cl)c2)c[nH]1 (stereo unspecified)	116 ± 16%	110 ± 7.8%
O=C1NC(=O)/C(=C/c2ccc(-c3ccc(F)cc3O)o2)S1	106 ± 2.7%	95.5 ± 9.9%
NC(=O)c1ccc(N(C(N)=O)c2c(F)cccc2F)nc1-c1ccc(F)cc1F	93.7 ± 5.1%	98.7 ± 8.1%
Cc1ccc(C(=O)Nc2ccc(CN3CCN(C)CC3)c(C(F)(F)F)c2)cc1C#Cc1cnc2[nH]ncc2c1 [GZD824 Dimesylate]	4.07 ± 5.9%	-9.27 ± 10%
O=C(Nc1nc2cccc(-c3ccc(CN4CCS(=O)(=O)CC4)cc3)n2n1)C1CC1 [Filgotinib (GLPG0634)]	86.4 ± 6%	107.7 ± 0.87%
NCCCNc1ccc(Nc2nccc(Nc3cc(C4CC4)[nH]n3)n2)cc1	94.71 ± 0.31%	110 ± 7.2%
